Laboratory results published in PubChem BioAssay.
For part of these data: Measured potencies and affinities stand elsewhere. The source made the active and inactive calls. Unless noted, the rule behind the calls is not given here.

biological target: Protein kinase 7 (PK7), Plasmodium falciparum 3D7 (PF3D7_0213400) (UniProt Q7YTF7); experiment: inhibition of Plasmodium PK7 catalytic activity – biochemical, TCAMS antimalarial set, Kinase-Glo luminescence (AID 1159587); conditions: recombinant PfPK7, Kinase-Glo ATP depletion luminescence
Sequence (Q7YTF7 1-343): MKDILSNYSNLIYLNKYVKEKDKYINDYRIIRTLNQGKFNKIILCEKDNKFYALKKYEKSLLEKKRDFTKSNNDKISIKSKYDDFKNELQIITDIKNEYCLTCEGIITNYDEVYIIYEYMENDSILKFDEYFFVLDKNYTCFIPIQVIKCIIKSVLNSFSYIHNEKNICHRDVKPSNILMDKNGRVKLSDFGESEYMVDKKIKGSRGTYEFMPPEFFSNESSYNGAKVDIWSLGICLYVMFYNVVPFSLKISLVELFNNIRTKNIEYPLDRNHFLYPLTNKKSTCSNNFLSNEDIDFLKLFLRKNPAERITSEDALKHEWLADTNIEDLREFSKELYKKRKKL

outcome, inactive:
O[C@@H](c1ccccc1)[C@@H]1CN(Cc2ccccc2)CC[C@@]1(O)c1ccccc1, CC(NC(=O)c1ccc(O)c(-c2ccc(Cl)c(Cl)c2)c1)C(=O)NCCN1CCCCC1 (stereo not drawn), CCCC(=O)Nc1ccc(OCCCCN(CC(C)(C)C)c2ccc(C#N)c(C(F)(F)F)c2)cc1, O=C(Nc1ccc2nc3n(c(=O)c2c1)CCCCC3)C(=O)N1CCC(Cc2ccccc2)CC1, CCCC(C)NC(=O)[C@H](CC1CCCCC1)NC(=O)c1ccc(O)c(-c2ccc(OC)cc2)c1 (stereo partly drawn), Cc1cccc(-c2cc3cc(Nc4ccnc5cc(-c6nccs6)ccc45)ccc3[nH]2)c1, CCCc1cc(Cc2cnc(N)nc2N)cc(CCC)c1OCCCCC(=O)OC, CCN(CCCN1CCCCC1)c1cc(C)nc(Nc2cc(F)cc(F)c2)n1, CC(C)(Oc1c(C2CCN(CCCCNC(=O)c3ccc(-c4ccc(Cl)cc4)cc3)CC2)ccc2c1CCCC2)C(N)=O, CCOc1cc(C)c(C2CCN(CCCCNC(=O)c3ccc(NC(=O)c4ccc(Cl)cc4)cc3)CC2)cc1C, Cc1nc(C)c(CC(=O)Nc2ccc(-c3cccc(-c4nc5c(C)cccc5[nH]4)c3)cc2)s1, Cn1nc(C(F)(F)F)c(-c2ccc(F)cc2)c1NC(=O)Nc1ccccc1, CC(C)Cn1c(N)cc(=O)n(C)c1=O, O=C(Cn1c(CCc2cccc(F)c2F)nc(=O)c2ccccc21)N(CCCN1CCCCC1)Cc1ccc(-c2ccc(C(F)(F)F)cc2)cc1, CCOc1cc(C)ccc1C1CCN(CCCCNC(=O)c2nc(-c3ccc(C(F)(F)F)cc3)[nH]c2C)CC1, Cc1sc2nc(CN3CCCC3)nc(-n3c(NCCO)nc4ccccc43)c2c1C, Fc1cccc(CNc2ncc(-c3ccsc3)c(-c3nccs3)n2)c1, O=C(/C=C/c1ccc(Cl)c(Cl)c1)NCCCCCCN1CCCN(C(=O)Nc2ccc(F)c(Cl)c2)CC1, Cc1ccc(C(=O)N2CCN(Cc3nccs3)CC2)cc1, O=C(c1ccccc1)N(Cc1ccccc1-c1ccc(CNCCc2ccccc2)cc1)C1CCN(Cc2ccccc2)CC1, CC(=O)N(C)c1cccc(C(=O)Nc2cccc(-c3ccc(-c4nc5ccc(C(F)(F)F)cc5[nH]4)cc3)c2)c1, Nc1nc(N)c2c(ccc3c2ccn3CCCC2CCCNC2)n1 (stereo not drawn), COc1cc(C(C)C)nc2ccc(NC(=O)c3ccc(C(=O)Nc4ccc5nc(C(C)C)cc(OC)c5c4)cc3)cc12, COc1cccc(C(=O)[C@H]2C[C@@H]2CN(C)CC(O)c2cc(C)c(OC)cc2C)c1 (stereo partly drawn), Cc1sc(C)c(CNCCCNc2cc(=O)c3ccccc3[nH]2)c1Br, CC(C)Cn1cc(C2CCN(CCN3CCC(CNC(=O)c4ccc(NC(=O)c5cc(Cl)cc(Cl)c5)cc4)CC3)CC2)c2ccccc21, CC(C)c1sc(-c2ccc(C(C)(C)C)cc2)nc1C(=O)NCCCN1CCCC1=O, COC(=O)C(C)(C)Cc1c(SC(C)(C)C)c2cc(C(C)C)ccc2n1Cc1ccc(Cl)cc1, COc1cc(/C=C/C(=O)NCC(CCNc2cc(=O)c3ccccc3[nH]2)NCc2cc(Br)cc(Br)c2)cc(OC)c1 (stereo not drawn), CCC(C)CN1C(=O)C(c2ccccc2)(c2ccccc2)N=C1N (stereo not drawn), CCOc1ccc(-c2nonc2NC(=O)c2ccccc2Cl)cc1OCC, Cc1noc(C)c1-c1cccc(CNCc2ccc(-c3cccc(-c4nc5ccc(C(F)(F)F)cc5[nH]4)c3)cc2)c1, COc1c(C2CCN(CCCCNC(=O)c3cc(-c4ccc(C#N)cc4)n[nH]3)CC2)ccc2c1CCCC2, COc1ccc2nccc(NC(=O)N3CCC(NCCOc4cc(F)cc(F)c4)CC3)c2n1, CC(=O)c1cc(N2CCCC2)ccc1N, C=C(C)Cn1cc(C2CCN(CCN3CCC(CNC(=O)c4ccc(-c5ccc(C#N)cc5)cc4)CC3)CC2)c2ccccc21, O=C(Nc1ccc(-c2ccc(-c3nc4ccc(C(F)(F)F)cc4[nH]3)s2)cc1)c1cnc[nH]1, O=C(/C=C/c1ccc(CNCCN2CCOCC2)cc1)NCCc1ccccc1, CCCCN1CCCC[C@H]1[C@@H](O)c1ccnc2ccc(OCC)cc12

biological target: Calcium-dependent protein kinase 4 (Plasmodium falciparum (isolate 3D7)) (UniProt Q8IBS5); experiment: PfCDPK4 kinase inhibitors, biochemical, TCAMS library (AID 1159588; cut-off not given, nearly all actives have IC50 up to about 0.91 µM); conditions: recombinant PfCDPK4, Kinase-Glo ATP depletion luminescence
Sequence (Q8IBS5 whole entry, looked up): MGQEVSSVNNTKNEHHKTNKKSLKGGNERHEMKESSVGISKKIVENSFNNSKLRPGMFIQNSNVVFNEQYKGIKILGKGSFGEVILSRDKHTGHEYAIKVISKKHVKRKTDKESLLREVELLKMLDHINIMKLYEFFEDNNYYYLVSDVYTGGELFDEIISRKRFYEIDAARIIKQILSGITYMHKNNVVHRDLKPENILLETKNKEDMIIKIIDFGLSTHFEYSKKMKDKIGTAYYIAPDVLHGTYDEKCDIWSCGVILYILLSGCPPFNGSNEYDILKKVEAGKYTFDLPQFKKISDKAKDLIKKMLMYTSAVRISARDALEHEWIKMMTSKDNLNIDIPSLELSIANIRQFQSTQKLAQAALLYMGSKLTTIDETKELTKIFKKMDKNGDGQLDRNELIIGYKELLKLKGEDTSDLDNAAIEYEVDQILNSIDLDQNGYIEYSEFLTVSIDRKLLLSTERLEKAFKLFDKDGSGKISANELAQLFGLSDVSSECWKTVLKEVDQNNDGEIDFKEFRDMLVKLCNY

outcome, inactive:
O[C@@H](c1ccccc1)[C@@H]1CN(Cc2ccccc2)CC[C@@]1(O)c1ccccc1, CC(NC(=O)c1ccc(O)c(-c2ccc(Cl)c(Cl)c2)c1)C(=O)NCCN1CCCCC1 (stereo not drawn), CCCC(=O)Nc1ccc(OCCCCN(CC(C)(C)C)c2ccc(C#N)c(C(F)(F)F)c2)cc1, O=C(Nc1ccc2nc3n(c(=O)c2c1)CCCCC3)C(=O)N1CCC(Cc2ccccc2)CC1, CCCC(C)NC(=O)[C@H](CC1CCCCC1)NC(=O)c1ccc(O)c(-c2ccc(OC)cc2)c1 (stereo partly drawn), Cc1cccc(-c2cc3cc(Nc4ccnc5cc(-c6nccs6)ccc45)ccc3[nH]2)c1, CCCc1cc(Cc2cnc(N)nc2N)cc(CCC)c1OCCCCC(=O)OC, CCN(CCCN1CCCCC1)c1cc(C)nc(Nc2cc(F)cc(F)c2)n1, CC(C)(Oc1c(C2CCN(CCCCNC(=O)c3ccc(-c4ccc(Cl)cc4)cc3)CC2)ccc2c1CCCC2)C(N)=O, CCOc1cc(C)c(C2CCN(CCCCNC(=O)c3ccc(NC(=O)c4ccc(Cl)cc4)cc3)CC2)cc1C, Cc1nc(C)c(CC(=O)Nc2ccc(-c3cccc(-c4nc5c(C)cccc5[nH]4)c3)cc2)s1, Cn1nc(C(F)(F)F)c(-c2ccc(F)cc2)c1NC(=O)Nc1ccccc1, CC(C)Cn1c(N)cc(=O)n(C)c1=O, O=C(Cn1c(CCc2cccc(F)c2F)nc(=O)c2ccccc21)N(CCCN1CCCCC1)Cc1ccc(-c2ccc(C(F)(F)F)cc2)cc1, CCOc1cc(C)ccc1C1CCN(CCCCNC(=O)c2nc(-c3ccc(C(F)(F)F)cc3)[nH]c2C)CC1, Cc1sc2nc(CN3CCCC3)nc(-n3c(NCCO)nc4ccccc43)c2c1C, Fc1cccc(CNc2ncc(-c3ccsc3)c(-c3nccs3)n2)c1, O=C(/C=C/c1ccc(Cl)c(Cl)c1)NCCCCCCN1CCCN(C(=O)Nc2ccc(F)c(Cl)c2)CC1, Cc1ccc(C(=O)N2CCN(Cc3nccs3)CC2)cc1, O=C(c1ccccc1)N(Cc1ccccc1-c1ccc(CNCCc2ccccc2)cc1)C1CCN(Cc2ccccc2)CC1, CC(=O)N(C)c1cccc(C(=O)Nc2cccc(-c3ccc(-c4nc5ccc(C(F)(F)F)cc5[nH]4)cc3)c2)c1, Nc1nc(N)c2c(ccc3c2ccn3CCCC2CCCNC2)n1 (stereo not drawn), COc1cc(C(C)C)nc2ccc(NC(=O)c3ccc(C(=O)Nc4ccc5nc(C(C)C)cc(OC)c5c4)cc3)cc12, COc1cccc(C(=O)[C@H]2C[C@@H]2CN(C)CC(O)c2cc(C)c(OC)cc2C)c1 (stereo partly drawn), Cc1sc(C)c(CNCCCNc2cc(=O)c3ccccc3[nH]2)c1Br, CC(C)Cn1cc(C2CCN(CCN3CCC(CNC(=O)c4ccc(NC(=O)c5cc(Cl)cc(Cl)c5)cc4)CC3)CC2)c2ccccc21, CC(C)c1sc(-c2ccc(C(C)(C)C)cc2)nc1C(=O)NCCCN1CCCC1=O, COC(=O)C(C)(C)Cc1c(SC(C)(C)C)c2cc(C(C)C)ccc2n1Cc1ccc(Cl)cc1, COc1cc(/C=C/C(=O)NCC(CCNc2cc(=O)c3ccccc3[nH]2)NCc2cc(Br)cc(Br)c2)cc(OC)c1 (stereo not drawn), CCC(C)CN1C(=O)C(c2ccccc2)(c2ccccc2)N=C1N (stereo not drawn), CCOc1ccc(-c2nonc2NC(=O)c2ccccc2Cl)cc1OCC, Cc1noc(C)c1-c1cccc(CNCc2ccc(-c3cccc(-c4nc5ccc(C(F)(F)F)cc5[nH]4)c3)cc2)c1, COc1c(C2CCN(CCCCNC(=O)c3cc(-c4ccc(C#N)cc4)n[nH]3)CC2)ccc2c1CCCC2, COc1ccc2nccc(NC(=O)N3CCC(NCCOc4cc(F)cc(F)c4)CC3)c2n1, CC(=O)c1cc(N2CCCC2)ccc1N, C=C(C)Cn1cc(C2CCN(CCN3CCC(CNC(=O)c4ccc(-c5ccc(C#N)cc5)cc4)CC3)CC2)c2ccccc21, O=C(Nc1ccc(-c2ccc(-c3nc4ccc(C(F)(F)F)cc4[nH]3)s2)cc1)c1cnc[nH]1, O=C(/C=C/c1ccc(CNCCN2CCOCC2)cc1)NCCc1ccccc1, CCCCN1CCCC[C@H]1[C@@H](O)c1ccnc2ccc(OCC)cc12
